Compound activity as filed in PubChem.
Only some compounds are listed: those with a hit (about 2.4% of all), similar ones and a draw of the others.
D2 antag – D2 dopamine receptor (human) antagonism | P14416 | HEK293 TREx D2 cells, calcium flux, dopamine EC80 | inhibition, % at 10 µM | actives 2% (n = 340,000); in the data active = inhibition above about 30%; inactive = below that, where a call was filed; note: 0% is about no effect
Target sequence (P14416 whole entry, looked up): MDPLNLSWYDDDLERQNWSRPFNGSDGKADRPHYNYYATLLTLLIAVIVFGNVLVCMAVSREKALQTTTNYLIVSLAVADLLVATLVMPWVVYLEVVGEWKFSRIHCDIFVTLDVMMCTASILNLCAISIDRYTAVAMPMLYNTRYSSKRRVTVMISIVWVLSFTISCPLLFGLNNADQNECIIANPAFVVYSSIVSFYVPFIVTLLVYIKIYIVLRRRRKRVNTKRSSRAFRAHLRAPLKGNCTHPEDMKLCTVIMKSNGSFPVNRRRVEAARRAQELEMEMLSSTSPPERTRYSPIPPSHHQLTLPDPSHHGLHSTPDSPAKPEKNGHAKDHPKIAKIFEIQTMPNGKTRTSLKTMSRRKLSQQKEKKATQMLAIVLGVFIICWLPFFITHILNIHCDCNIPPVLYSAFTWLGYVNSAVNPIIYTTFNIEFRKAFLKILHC
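Read-out: kinetic calcium fluorescence (1 cycle/s) in inducible HEK293 T-REx D2 cells after an EC80 dopamine addition that followed 180 s compound preincubation. Loss of the dopamine response indicates antagonism.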
D2 PAM-1 – D2 dopamine receptor (human) potentiation; P14416; HEK293 T-REx D2, calcium flux, EC20 dopamine potentiation; potentiation, % at 10 µM; actives 0.34% (n = 340,000);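 active = potentiation over 3 SD above the plate norm, cut at about 30% in these data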; note: 0% is about no effect
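Cells plated with tetracycline inducer and held overnight at 30 C; calcium dye loaded 30–90 min at room temperature; baseline taken, compound added and read 180 s; EC20 dopamine then added and read 180 s.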
D2 PAM-2 – potentiates the human D2 dopamine receptor allosterically; potentiation, % (test concentration not listed); P14416; actives 0.23% (n = 360,000); DiscoveRx D2 beta-arrestin cells, luminescence, 90 min; 100% = 57 uM dopamine signal; in the data active = potentiation above about 50%
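D2 cells co-treated with compound plus 50 nM dopamine (EC20) for 90 min at 37 deg C to detect potentiation. Beta-arrestin recruitment was read as enzyme-fragment luminescence after 1 h at ambient temperature. Full response was set by 57 uM dopamine.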
D2 ag-1 – human D2 receptor agonism in beta-arrestin assay; DiscoveRx PathHunter D2 beta-arrestin, luminescence, 90 min; 100% = 57 uM dopamine signal; activation, % (test concentration not listed); actives 0.084% (n = 360,000); AID 624465; in the data active = activation above about 40%
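Agonist mode: compounds alone added to overnight-plated D2 PathHunter cells for 90 min at 37 C, with 57 uM final dopamine (EC100) defining full response. Beta-arrestin recruitment detected by chemiluminescent reagent, read after 1 h at ambient temperature.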
D2 ag-2 – D2 dopamine receptor (human) agonism; HEK293 T-REx D2 cells, calcium flux agonist mode; actives 0.53% (n = 340,000); activation, % at 2 µM; AID 485358;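 active = activation over 3 SD above normal in the single-dose calcium agonist read, cut at about 30% in these data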; note: 0% is about no effect
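Calcium-flux readout, 1 cycle/sec over 180 s following compound pin transfer, in inducible HEK293 Trex D2 cells (force-coupled); dopamine controls included. Positive calcium responses during this window marked compounds as potential agonists.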
Starred values were filed as active, the others as inactive; ? = inconclusive; . = not tested or not shown.

SMILES | D2 antag | D2 PAM-1 | D2 PAM-2 | D2 ag-1 | D2 ag-2
C=CCN(CC=C)C(=S)Nc1cc(Cl)ccc1OC | 4 | -3 | -19 | 42* | 1
CCc1nnc(SCC(=O)N(C)c2ccccc2)c2cc3sccc3n12 | . | . | . | . | 1
CC(=O)C1=C(c2ccc(F)cc2)N(C(C)=O)n2c(nnc2C2CCCCC2)S1 | . | -3 | . | . | 1
COC(=O)C1CCN(C(=O)c2sc3nc(-c4ccc(F)cc4)cn3c2C)CC1 | -4 | 31* | -6 | 1 | -1
Cc1ccccc1N1CCN(CCC(=O)Nc2ccc(F)cc2)CC1 | 78* | -20 | -74 | 1 | 1
Cc1cc(-n2c(C)nc3ccccc3c2=O)ccc1NC(=O)c1cccc([N+](=O)[O-])c1 | . | -1 | . | . | 3
CCOc1cccc2sc(N(CCN(C)C)C(=O)c3ccc(Br)s3)nc12 | 33* | -10 | -18 | -6 | 0
COc1cc(OC)cc(C(=O)NC2CCN(CCCOc3ccccc3)CC2)c1 | 47* | -11 | -5 | -5 | 0
O=C(c1cnc(N2CCOCC2)c2ccccc12)N1CCN(c2ccccc2)CC1 | . | 7 | . | . | 3
COc1cc(NC(=S)NCc2cccnc2)cc(OC)c1 | 1 | -3 | -3 | -1 | 0
Cc1ccc(CNC(=O)CCCn2c(=O)c3ccccc3n(Cc3ccccc3C)c2=O)cc1 | . | 9 | . | . | 1
CC1(C(=O)OCC(=O)NCc2ccc(Cl)cc2)CC1(Cl)Cl (centres undefined) | . | . | -4 | -5 | .
CCCNS(=O)(=O)c1ccc(OCC(=O)OC)cc1 | 6 | -6 | 9 | 2 | 1
COCCNC(=O)c1ccc(-n2c(-c3ccccc3)cc3c2CCCCC3)cc1 | . | 9 | . | . | 0
C/C=C(\C)C(=O)OC1[C@H](OC(C)=O)C2(CO)C(CC1(C)C)C1=CCC3C4(C)CCC(O[C@@H]5O[C@H](C(=O)O)[C@@H](O[C@@H]6O[C@H](CO)[C@@H](O)[C@H](O)[C@H]6O)[C@H](O)[C@H]5O[C@H]5O[C@H](CO)[C@@H](O)[C@H](O)[C@H]5O)[C@](C)(CO)C4CCC3(C)[C@]1(C)C[C@H]2O (some centres undefined) | . | . | -63 | 41* | .
COc1ccc(CCNC(=O)Cn2nc(C)c3c(C)n(-c4ccc(C)cc4)nc3c2=O)c(OC)c1 | . | . | . | . | -1
COc1ccc(-c2nnc(SCC(=O)NNC(=O)c3ccc(C)cc3)o2)cc1 | 5 | -1 | 6 | 0 | 0
CCOC(=O)c1cc2c(c(CSc3nc4ccccc4c(=O)n3Cc3ccco3)c1)OCOC2 | 31* | 0 | -2 | -3 | 1
COc1ccc(CN2CCC(C(=O)c3ccc(Cl)cc3)CC2)cc1 | 35* | -26 | -81 | -4 | -1
COc1ccc(OC)c(NC(=O)c2cc(-c3ccc(C)cc3O)n[nH]2)c1 | 32* | -1 | 13 | -4 | -1
CCOc1ccc(N/C=C/C(=O)c2ccc(OC)cc2)cc1 | 2 | 1 | -3 | -2 | 0
CCN(C(=O)c1nn(C)c2c1CSc1ccccc1-2)c1cccc(C)c1 | . | -1 | . | . | -2
CCCCC12CN3CC(C)(CN(C1)C3c1ccc(OCc3ccccc3)cc1)C2=O (centres undefined) | . | 10 | . | . | 0
CCc1cnc2c(c1SCC(=O)NCc1ccc(F)cc1)c(=O)n(C)c(=O)n2C | . | 1 | . | . | 1
Cc1cc(C)n(-c2ccc(C(=O)N3CC(C)OC(C)C3)cc2)n1 (centres undefined) | 34* | 9 | -4 | -4 | 0
SMILES | D2 antag | D2 PAM-1 | D2 PAM-2 | D2 ag-1 | D2 ag-2
CC1CCN(CCCNC(=O)COc2cc(=O)n(C)c3ccccc23)CC1 | 34* | -17 | -10 | -1 | 1
CC(NC(=O)c1ccccc1F)c1nnc(SCC(=O)Nc2nccs2)n1C (centres undefined) | -3 | 41* | -3 | 4 | 1
CCc1c(C(=O)N/N=C/c2cn[nH]c2-c2ccc(F)cc2)csc1C | 71* | -27 | 10 | 0 | 4
NNc1ncnc2c1cnn2-c1ccccc1 | 31* | 6 | -7 | -4 | 0
CCc1ccc(OC(=O)c2cccnc2)cc1 | 32* | 2 | -6 | -6 | -2
O=C(Nc1ccccc1)Nc1cccc2cccnc12 | -4 | 34* | -16 | 0 | -3
Cc1cccc(N(C)C(=O)CN(C)S(=O)(=O)c2ccc3[nH]c4c(c3c2)CCCC4)c1 | . | 3 | . | . | 0
CCN(CC(=O)Nc1cc(Cl)ccc1C)C(=O)C1CC1 | 56* | 7 | -3 | -1 | 0
Cc1cc2c(OCC(O)CNC3CCCCC3)cccc2[nH]1 (centres undefined) | 60* | -34 | -11 | -3 | 25
COc1cc(CNCCCN2CCOCC2)cc(Br)c1OCC(=O)N1CCCCC1 | 32* | 8 | -5 | -3 | 0
Cc1c(C(=O)Nc2cccc(F)c2)oc2c1-c1nn(Cc3c(F)cccc3Cl)cc1CC2 | . | 8 | . | . | 0
COc1ccc(N2CCN(C(=O)c3cccn4c(=O)c5ccc(Cl)cc5nc34)CC2)cc1 | . | 3 | . | . | 1
O=C(C1CCN(S(=O)(=O)Cc2ccccc2)CC1)N1CCN(c2ccccc2)CC1 | . | 11 | . | . | 0
COc1ccc(CC2(CO)CCN(C(C)COc3ccccc3)CC2)cc1 (centres undefined) | . | . | 25 | 49* | .
S=c1[nH]nc(-c2ccc(Br)o2)n1Cc1ccccc1 | -13 | 35* | -10 | 1 | -1
CC(=O)Nc1ccc(OCC(O)CN2CCN(c3ccc(C)c(Cl)c3)CC2)cc1 (centres undefined) | 21 | 10 | -16 | 2 | 0
O=C(NCCN1CCN(c2ccccc2F)CC1)C1CCCN(S(=O)(=O)c2cnc[nH]2)C1 (centres undefined) | 20 | 12 | 67* | 15 | -1
CSCCC(NC(=O)c1ccccc1)C(=O)NCc1ccc(S(N)(=O)=O)cc1 (centres undefined) | 31* | -8 | 0 | 2 | 1
COc1ccc(/C=C/C(=O)O/N=C(\N)c2cccnc2)cc1OC | -6 | -3 | 16 | 6 | -2
COc1ccc(N2CCN(CC(O)COc3ccc(C(C)(C)C)cc3)CC2)cc1 (centres undefined) | . | -2 | . | . | 9
O=C(Nc1cccc(C(F)(F)F)c1)c1cc2ncc(Br)cn2n1 | 53* | -25 | -5 | -2 | 1
Cc1ccc(C2(C(F)(F)F)NC(=O)N3C(=C2C#N)Nc2ccccc23)cc1 (centres undefined) | -11 | -4 | -2 | -3 | 0
CC(=NCCc1c(C)[nH]c2ccc(C)cc12)C1=C(O)CC(c2ccccc2)CC1=O (centres undefined) | 4 | -10 | -15 | -12 | 5
CCOC(=O)C1CCN(C(=O)CN(c2ccc(Cl)c(C(F)(F)F)c2)S(C)(=O)=O)CC1 | -4 | 15 | -16 | -3 | 0
Cc1ccc(NC2=C/C(=N/S(=O)(=O)c3cccs3)c3ccccc3C2=O)cc1C | -6 | 0 | 76* | ? | 1
